In PubChem BioAssay AID2314 (National Center for Advancing Translational Sciences (NCATS), 2010):
The campaign covered roughly 300,000 compounds. About 37,000 (12%) were called active. The sample as a whole holds a higher share of actives than the screen did. Unmarked numbers belong to inactive results. Rule as the data show it: active = max response mostly above about 13% (no sharp cut-off); inactive = mostly below about 14%.

Test: Cycloheximide Counterscreen for Small Molecule Inhibitors of Shiga Toxin; also: read at 38.3 µM for the half of the compounds with a filed dose; 0% is about no effect
Conditions: cell reporter, cycloheximide protein synthesis inhibition counterscreen; active compounds read high

| SMILES | max response |
| --- | --- |
| CCCc1nn(C)c2c(=O)[nH]c(-c3cc(S(N)(=O)=O)ccc3OCC)nc12 | -4.06% |
| CCCCCCCCCCOC(=O)Cn1c(COc2ccc(C)cc2)[n+](C)c2ccccc21 | -4.67% |
| COc1ccc(-c2cc(C(=O)N(C)Cc3ccccc3)c3ccccc3n2)cc1 | 10.1% |
| CN1C(=O)c2cccc3c(N)ccc(c23)C1=O | -4.64% |
| COc1cc(OC)c(NC(=O)C2CCCN2C(=O)OCc2ccccc2)cc1Cl (stereo not given) | -2.36% |
| CC1CCC(NC(=O)c2ccc(N3CCCC3=O)cc2)CC1 (stereo not given) | 40.8% (active) |
| Cc1ccc(S(=O)(=O)NCCC(=O)Nc2cccc(S(N)(=O)=O)c2)cc1C | -4.85% |
| CC(OC(=O)c1ccccc1OCc1ccc(Cl)cc1)C(N)=O (stereo not given) | 2.27% |
| CC(C)CC(NC(=O)C1CCCN1C(=O)[C@@H](C)NC(=O)OCc1ccccc1)C(=O)NCC(N)=O (stereo not given in full) | 18.5% |
| Cc1ccc(N2CC(C(=O)Nc3ccc(S(=O)(=O)N4CCCC4)cc3)CC2=O)cc1C (stereo not given) | -2.43% |
| Cc1cc(=O)oc2c(C)c(OC(C)C(=O)NC3CCN(Cc4ccccc4)CC3)ccc12 (stereo not given) | -2.67% |
| CC[C@H](C)[C@H](NC(=O)[C@@H](N)CCC(=O)O)C(=O)N[C@@H](CC(C)C)C(=O)N[C@@H](CC(=O)O)C(=O)N[C@H](C(=O)N1CCC[C@H]1C(=O)N[C@@H](CO)C(=O)N[C@H](C(=O)O)[C@@H](C)O)C(C)C | 0.56% |
| Oc1ccc2ccccc2c1N=Nc1nccs1 | 11.4% |
| O=C(NNC(=O)C(O)c1ccccc1)NC1CCCCC1 (stereo not given) | -2.85% |
| COc1ccc(N(C(=O)c2ccc(C)cc2)S(=O)(=O)c2cccs2)cc1 | 10.9% |
| Cc1ccc(-c2noc(CNC(=O)c3ccoc3C)n2)cc1 | 11% |
| COC(=O)c1cc(NC2c3ccccc3C(=O)N2c2ccc(Cl)cn2)cc(C(=O)OC)c1 (stereo not given) | 13.7% (active) |
| CCN(CC)CCNC(=O)c1ccc(NS(=O)(=O)c2ccc3c(c2)OCCO3)cc1 | 2.7% |
| CCCc1nnc(NC(=O)c2cccs2)s1 | 12.8% (active) |
| COc1cc(SC)ccc1C(=O)Nc1nc(C)cs1 | -6.32% |
| C=CCN1C=C2C(=O)C(C)(OC(=O)CCc3ccccc3)C(=O)C=C2C=C1c1ccc(C#N)cc1 (stereo not given) | -1.82% |
| Cc1cc2c(=O)n(CC(=O)NCC(=O)Nc3ccc(C(C)C)cc3)cnc2s1 | -5.28% |
| O=C(c1ccccc1)c1ccc(C(=O)N2CCN(c3ccccc3)CC2)cc1 | 11.3% |
| CCOCCc1nn2c(=O)cc(CSCC(=O)Nc3cccc(C)c3C)nc2s1 | -4.2% |

| SMILES | max response |
| --- | --- |
| O=C(Nc1cccc(S(=O)(=O)Nc2ccc(Cl)cc2)c1)c1ccc2c(c1)OCCO2 | 12.5% (active) |
| O=C(c1c(F)cccc1F)N1CCN(c2ncc(Br)cn2)CC1 | -1.54% |
| CCOC(OCC)OCC | 6.84% |
| CCCc1nc2oc3c(OCC)ncnc3c2c2c1COC(C)(C)C2 | -2.02% |
| Cc1ccc2c(c1)N(S(=O)(=O)c1cc(-c3cc(C)no3)ccc1C)CCO2 | 1.76% |
| CCCCOc1ccc(CSC(=N)N)cc1[N+](=O)[O-] | -3.27% |
| CSc1nc2ccc(NC(=O)c3c(F)cccc3F)cc2s1 | 48.4% (active) |
| Cn1cncc1COC(=O)c1ccc(Cl)cc1 | 5.18% |
| CCN(CC)S(=O)(=O)c1ccc(N2CCOCC2)c(NC(=O)C2CSC3(C)CCC(=O)N23)c1 (stereo not given) | 10.5% |
| CC(C)/C=N/NC(=O)c1cc(Br)ccc1O | 9.21% |
| COc1ccc(N2C(=O)/C(=C\c3ccco3)N=C2SCC(N)=O)cc1Cl | 1.81% |
| CC(C)CC(=O)NC(=S)Nc1cc(C(=O)O)ccc1Cl | -4.75% |
| O=C(NNC(=O)C1CCN(c2ncccn2)CC1)c1ccccc1 | -2.14% |
| CC1CN(C(=O)CCC(=O)NC2CCN(Cc3ccccc3)CC2)c2ccccc2O1 (stereo not given) | -2.34% |
| CSc1ccc(NC(=O)/C=C/C(=O)O)cc1 | 6.1% |
| O=c1cc(C(F)(F)F)[nH]c(=O)n1C1CCCCC1 | 6.49% |
| O=c1c(-c2cccc(Cl)c2)c[nH]n1-c1ccccc1 | 69.9% (active) |
| COc1ccc(-n2nc(C(=O)NCC(=O)N3CCC(C(N)=O)CC3)c3ccccc3c2=O)cc1OC | -3.96% |
| O=C(NCCc1c[nH]c2ccccc12)C1CCN(Cc2ccc(Br)cc2)CC1 | -1.22% |
| C/C(=N\NC(=O)c1cccnc1)c1ccc(-c2ccccc2)cc1 | 12.6% (active) |
| O=C(OCC(=O)c1c[nH]c2ccccc12)c1cccc(O)c1 | 72.9% (active) |
| CCCn1nnnc1NC(=O)COc1ccc(Cl)cc1C | 14.6% |
| COc1ccc(C2=NN(C(=O)c3ccccc3C(=O)O)C(c3ccccc3O)C2)cc1 (stereo not given) | 40.6% (active) |
| Cc1ccc(C(=O)N(CC(=O)NC2CCCC2)c2ccc(F)cc2)s1 | -2.41% |

| SMILES | max response |
| --- | --- |
| O=C(NCc1ccccc1)[C@H]1C[C@@H]1[C@H](NP(=O)(c1ccccc1)c1ccccc1)c1ccccc1 | 4.56% |
| COc1ccc(/C=C(\C#N)c2c[nH]c3ccccc23)cc1 | 47.7% (active) |
| CC(=O)c1cccc(NC(=S)N2CCCC2)c1 | 0.199% |
| CN1CCN(c2ccc([N+](=O)[O-])c(Sc3nc4ccccc4[nH]3)c2)CC1 | -2.61% |
| COC(=O)c1sccc1NC(=O)c1cc(OC)c(OC)c(OC)c1 | 1.99% |
| Cc1cc(-c2nc(C)c(-c3nnc(SCC(=O)Nc4ccccc4)n3C)s2)no1 | -3.06% |
| Cc1cc(NC(=O)CSc2nnnn2-c2ccc(F)cc2)no1 | -1.5% |
| CC(=O)Nc1sc2c(c1C(c1cccc(F)c1)N1CCN(CCO)CC1)CCCC2 (stereo not given) | -2.8% |
| CCOC(=O)C1(Cc2ccccc2C(F)(F)F)CCN(C(=O)c2cc(C)n(C)n2)CC1 | 31.4% (active) |
| Cc1cccc(NS(=O)(=O)c2ccc([N+](=O)[O-])cc2)n1 | -1.49% |
| C=CCc1cccc2cc(C(=O)Nc3ccc(NC(C)=O)cc3)c(=O)oc12 | 7.03% |
| COc1ccccc1N1CCN(S(=O)(=O)CCNC(=O)c2ccc(OC(C)C)cc2)CC1 | -4.03% |
| Cc1ccc(C(=O)N(CN2CCCC2=O)c2ccc(F)cc2)cc1 | 11.4% (active) |
| COc1ccc(C(=O)NCC(=O)N/N=C/c2ccc([N+](=O)[O-])o2)cc1OC | 8.64% |
| Cc1ccccc1C(=O)NC(=S)NC1CC1 | 19.1% (active) |
| Fc1ccc2[nH]c3c(N4CCN(Cc5ccc6c(c5)OCO6)CC4)ncnc3c2c1 | -4.86% |
| Cc1ccc(-n2cc3ccc([N+](=O)[O-])cc3n2)cc1 | 46.9% (active) |
| CC(=O)Nc1ccc(S(=O)(=O)NNC(=O)CCc2ccccc2)cc1 | 17.5% |
| CN1CCc2ccccc2C1Cc1ccccc1NC(=O)c1sc2ccccc2c1Cl (stereo not given) | 5.79% |
| CCOc1ccc(OCCSc2nc3ccccc3n2CC(=O)O)cc1 | -2.45% |
| C=C(C)CSc1nc(N)c2c3c(sc2n1)CCC3 | 18.4% (active) |
| Cc1ccc(NC(=O)C2CCCN2C(=O)OCc2ccccc2)cc1C (stereo not given) | 7.92% |
| O=C(O)c1ccccc1NC(=O)c1ccccc1-c1ccccc1C(=O)O | 1.58% |
| CCN(CC)C(=O)CSc1nnc(-c2cnccn2)n1-c1ccc(C)cc1 | 0.416% |

| SMILES | max response |
| --- | --- |
| O=[N+]([O-])c1cccc(C2=NCCS2)c1 | 7.65% |
| Cc1ccc(CNC(=O)c2cccnc2Cl)cc1 | 6.44% |
| O=C(c1c(Cl)nc2sccn12)N1CCCc2ccccc21 | 11.5% |
| COc1ccc(N(CC(=O)NCc2ccc(F)cc2)C(=O)CCC(=O)Nc2nccs2)cc1 | 2.82% |
| COc1cc(OC)cc(C(=O)NCCSCc2ccc(Cl)cc2)c1 | 11.2% |
| CC(=O)Nc1ccc(NC(=O)CN2C(=O)COc3ccc(S(=O)(=O)N4CCCCC4)cc32)cc1 | -11.2% |
| O=C(NCc1ccccc1)C1=C[C@@H](C2CCCCC2)C[C@@H](OCc2ccc(CO)cc2)O1 | -2.03% |
| Cc1ccc2[nH]c(C(=O)O)c(NC(=O)c3ccccc3[N+](=O)[O-])c2c1 | -2.43% |
| COc1cc(/C=C/C(=O)N2CCc3ccccc3C2)cc(OC)c1OC | 0.558% |
| Nc1nc(NCc2ccccc2)n(-c2ccccc2)n1 | -3.49% |
| COc1ccc(Cn2c(-c3ccc(Cl)cc3)c[n+]3ccccc23)cc1 | 50.5% (active) |
| Brc1ccccc1/C=N/Nc1nc2ccccc2o1 | 35.3% (active) |
| Cc1ccc2sc(N(CCN(C)C)C(=O)/C=C/c3cccs3)nc2c1C | -8.25% |
| COc1ccc(C(=O)NCc2nnc(SCC(=O)Nc3cccc(OC)c3)o2)cc1 | -4.63% |
| CSc1ccc(/C=C/C(=O)NC23CC4CC(CC(C4)C2)C3)cc1 | 49.9% (active) |
| CCC(CC)c1nnc(NC(=O)c2nn(C)c(=O)c3ccccc23)s1 | -3.83% |
| COc1ccc(/C=C2\SC(=S)N(CCC(=O)Nc3cccc(C(=O)O)c3)C2=O)cc1OC | 1.51% |
| O=C(/C=C/c1cnc2ccccc2n1)NC1CCCCCC1 | 49.7% (active) |
| O=C(NCc1cccnc1)c1ccccc1NC(=O)c1c(F)cccc1F | 7.34% |
| O=C1c2ccccc2C(=O)C1c1ccccc1F | -5.87% |
| COc1ccc(CNC(=O)c2ccc3oc(C(C)C)nc3c2)cc1 | 43.8% (active) |
| Cc1cccnc1CC(C)NC(=O)c1cc(COc2cncc(Cl)c2)on1 (stereo not given) | 32.7% (active) |
| CCCCN1Cc2c(nc3cc(-c4ccccc4)[nH]n3c2=O)C1=O | 7.79% |
